Columns and labels:
Assay in all cases: log2 ratio of Biotin-Ahx-Ub-VS probe labelling (fragment/DMSO); higher = less target engagement (more negative = stronger competition), active = hit call of the paper (q ≤ 0.05, log2 ratio ≤ -1)
Conditions in all cases: compound concentration: 200 uM; treatment time: 3 h
USP34 = USP34 (UniProt Q70CQ2)
Method in brief: (§1)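 Using Biotin-Ahx-Ub-VS at 0.5 µM final for 1 h, DUBs were labelled in HEK293T lysate (495 µg per sample) that had first been treated in triplicate with fragment at 200 µM or vehicle for 3 h. NeutrAvidin enrichment, LysC and trypsin digestion and diaPASEF LC-MS/MS followed. Spectronaut label-free quantities were global-median-normalised. Values are average log2 fragment/vehicle ratios by unpaired t-test, using proteins with ≥2 unique peptides.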

USP36 = biological target: T1, USP36 (UniProt Q9P275)
T1 sequence (whole entry): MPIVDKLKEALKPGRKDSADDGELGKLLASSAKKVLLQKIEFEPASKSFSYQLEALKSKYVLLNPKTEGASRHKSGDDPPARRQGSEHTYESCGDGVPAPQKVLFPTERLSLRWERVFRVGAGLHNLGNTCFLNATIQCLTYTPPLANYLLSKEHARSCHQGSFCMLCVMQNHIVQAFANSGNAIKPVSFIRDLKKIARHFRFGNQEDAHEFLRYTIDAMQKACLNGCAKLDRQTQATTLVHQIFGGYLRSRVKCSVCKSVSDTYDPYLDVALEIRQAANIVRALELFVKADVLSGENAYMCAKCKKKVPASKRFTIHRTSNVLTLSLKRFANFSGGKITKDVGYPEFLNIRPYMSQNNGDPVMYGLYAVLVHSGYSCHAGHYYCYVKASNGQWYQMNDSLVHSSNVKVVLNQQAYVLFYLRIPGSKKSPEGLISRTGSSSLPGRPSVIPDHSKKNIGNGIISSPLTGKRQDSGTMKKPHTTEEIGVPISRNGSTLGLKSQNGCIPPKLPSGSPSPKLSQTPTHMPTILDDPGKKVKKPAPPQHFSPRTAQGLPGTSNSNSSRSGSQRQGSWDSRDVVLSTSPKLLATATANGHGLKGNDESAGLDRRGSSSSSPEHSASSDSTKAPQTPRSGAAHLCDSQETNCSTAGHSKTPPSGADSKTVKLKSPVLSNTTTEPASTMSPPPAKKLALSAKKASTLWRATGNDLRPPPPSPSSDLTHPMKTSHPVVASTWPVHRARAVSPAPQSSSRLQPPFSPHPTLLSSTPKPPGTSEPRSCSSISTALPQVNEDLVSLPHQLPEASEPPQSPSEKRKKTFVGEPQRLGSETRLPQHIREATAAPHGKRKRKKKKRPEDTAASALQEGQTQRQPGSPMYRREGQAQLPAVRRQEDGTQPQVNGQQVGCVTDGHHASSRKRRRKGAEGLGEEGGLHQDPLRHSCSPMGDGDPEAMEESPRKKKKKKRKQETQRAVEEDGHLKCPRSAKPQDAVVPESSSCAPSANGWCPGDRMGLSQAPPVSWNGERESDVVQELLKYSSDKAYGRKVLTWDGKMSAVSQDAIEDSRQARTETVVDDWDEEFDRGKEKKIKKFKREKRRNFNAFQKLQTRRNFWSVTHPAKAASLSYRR
Method in brief: as §1

USP38 = biological target: T2, USP38 (UniProt Q8NB14)
T2 sequence (whole entry): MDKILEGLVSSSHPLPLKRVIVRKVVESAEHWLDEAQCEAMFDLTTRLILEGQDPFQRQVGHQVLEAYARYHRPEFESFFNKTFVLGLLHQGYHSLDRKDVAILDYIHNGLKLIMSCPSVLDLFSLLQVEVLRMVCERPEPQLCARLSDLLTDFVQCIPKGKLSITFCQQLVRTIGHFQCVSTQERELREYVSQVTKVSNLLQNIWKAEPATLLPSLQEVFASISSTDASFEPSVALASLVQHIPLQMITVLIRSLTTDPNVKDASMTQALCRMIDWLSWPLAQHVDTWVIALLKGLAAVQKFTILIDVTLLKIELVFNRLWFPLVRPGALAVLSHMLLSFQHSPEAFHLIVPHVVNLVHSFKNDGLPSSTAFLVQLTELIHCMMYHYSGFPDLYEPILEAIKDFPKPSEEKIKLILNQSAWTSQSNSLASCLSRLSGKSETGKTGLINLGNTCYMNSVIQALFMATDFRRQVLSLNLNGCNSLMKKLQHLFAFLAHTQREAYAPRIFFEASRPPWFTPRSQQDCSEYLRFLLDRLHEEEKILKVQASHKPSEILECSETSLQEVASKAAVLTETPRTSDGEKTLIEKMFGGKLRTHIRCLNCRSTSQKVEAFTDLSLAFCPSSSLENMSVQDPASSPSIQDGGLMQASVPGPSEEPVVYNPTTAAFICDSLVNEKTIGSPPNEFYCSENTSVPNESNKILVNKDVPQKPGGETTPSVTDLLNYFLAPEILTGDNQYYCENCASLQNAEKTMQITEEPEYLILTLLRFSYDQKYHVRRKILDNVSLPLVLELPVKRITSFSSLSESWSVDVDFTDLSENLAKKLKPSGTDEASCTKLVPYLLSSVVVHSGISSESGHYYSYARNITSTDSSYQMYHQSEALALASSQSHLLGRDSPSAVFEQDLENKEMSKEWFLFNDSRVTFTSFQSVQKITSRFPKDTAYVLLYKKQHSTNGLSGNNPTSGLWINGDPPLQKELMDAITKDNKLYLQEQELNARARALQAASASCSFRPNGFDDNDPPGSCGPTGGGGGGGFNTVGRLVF
Method in brief: as §1

USP39 = biological target: T3, USP39 (UniProt Q53GS9)
T3 sequence (whole entry): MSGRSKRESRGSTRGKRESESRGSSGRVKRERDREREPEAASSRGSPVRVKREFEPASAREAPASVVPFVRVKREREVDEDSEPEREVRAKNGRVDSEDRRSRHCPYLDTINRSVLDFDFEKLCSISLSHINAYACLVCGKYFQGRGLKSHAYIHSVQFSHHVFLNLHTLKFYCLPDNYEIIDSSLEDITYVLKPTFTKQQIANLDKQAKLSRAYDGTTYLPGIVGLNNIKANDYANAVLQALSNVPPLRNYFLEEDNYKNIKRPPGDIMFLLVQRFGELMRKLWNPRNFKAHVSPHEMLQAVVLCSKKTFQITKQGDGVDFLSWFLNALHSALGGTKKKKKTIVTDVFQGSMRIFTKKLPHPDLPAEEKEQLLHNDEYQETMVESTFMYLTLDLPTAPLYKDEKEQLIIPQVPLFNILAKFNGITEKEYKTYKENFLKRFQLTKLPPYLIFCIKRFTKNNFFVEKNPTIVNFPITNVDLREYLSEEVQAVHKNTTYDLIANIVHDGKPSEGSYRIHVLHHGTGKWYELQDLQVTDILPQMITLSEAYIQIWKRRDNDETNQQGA
Method in brief: as §1

USP4 = biological target: T4, USP4 (UniProt Q13107)
T4 sequence (whole entry): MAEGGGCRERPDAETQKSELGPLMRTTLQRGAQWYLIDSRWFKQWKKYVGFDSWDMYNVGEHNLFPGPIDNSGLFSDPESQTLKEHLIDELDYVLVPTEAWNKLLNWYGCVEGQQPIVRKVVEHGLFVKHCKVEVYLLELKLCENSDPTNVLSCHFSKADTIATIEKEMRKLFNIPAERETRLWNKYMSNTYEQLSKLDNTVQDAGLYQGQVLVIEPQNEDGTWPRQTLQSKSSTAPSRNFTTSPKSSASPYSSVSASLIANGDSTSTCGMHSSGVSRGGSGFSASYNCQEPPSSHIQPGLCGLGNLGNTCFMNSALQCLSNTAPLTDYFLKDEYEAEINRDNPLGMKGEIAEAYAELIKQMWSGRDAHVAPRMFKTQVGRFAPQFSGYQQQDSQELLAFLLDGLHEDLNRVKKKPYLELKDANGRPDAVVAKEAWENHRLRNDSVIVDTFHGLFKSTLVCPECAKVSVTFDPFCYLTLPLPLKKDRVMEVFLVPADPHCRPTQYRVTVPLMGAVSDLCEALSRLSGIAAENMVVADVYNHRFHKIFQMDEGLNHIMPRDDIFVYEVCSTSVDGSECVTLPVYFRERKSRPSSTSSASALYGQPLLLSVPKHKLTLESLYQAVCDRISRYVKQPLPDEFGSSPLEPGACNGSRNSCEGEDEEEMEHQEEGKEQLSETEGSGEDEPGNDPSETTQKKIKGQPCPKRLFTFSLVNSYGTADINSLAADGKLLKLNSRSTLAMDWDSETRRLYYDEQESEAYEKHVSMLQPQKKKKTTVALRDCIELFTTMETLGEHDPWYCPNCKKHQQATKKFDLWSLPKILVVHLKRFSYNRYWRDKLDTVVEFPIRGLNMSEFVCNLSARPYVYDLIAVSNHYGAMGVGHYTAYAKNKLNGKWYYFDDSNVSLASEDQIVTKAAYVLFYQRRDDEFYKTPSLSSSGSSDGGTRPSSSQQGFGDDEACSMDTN
Method in brief: as §1

Measured: log2 ratio of Biotin-Ahx-Ub-VS probe labelling

Chain of USP34 (Q70CQ2 whole entry, the tested form may be a part): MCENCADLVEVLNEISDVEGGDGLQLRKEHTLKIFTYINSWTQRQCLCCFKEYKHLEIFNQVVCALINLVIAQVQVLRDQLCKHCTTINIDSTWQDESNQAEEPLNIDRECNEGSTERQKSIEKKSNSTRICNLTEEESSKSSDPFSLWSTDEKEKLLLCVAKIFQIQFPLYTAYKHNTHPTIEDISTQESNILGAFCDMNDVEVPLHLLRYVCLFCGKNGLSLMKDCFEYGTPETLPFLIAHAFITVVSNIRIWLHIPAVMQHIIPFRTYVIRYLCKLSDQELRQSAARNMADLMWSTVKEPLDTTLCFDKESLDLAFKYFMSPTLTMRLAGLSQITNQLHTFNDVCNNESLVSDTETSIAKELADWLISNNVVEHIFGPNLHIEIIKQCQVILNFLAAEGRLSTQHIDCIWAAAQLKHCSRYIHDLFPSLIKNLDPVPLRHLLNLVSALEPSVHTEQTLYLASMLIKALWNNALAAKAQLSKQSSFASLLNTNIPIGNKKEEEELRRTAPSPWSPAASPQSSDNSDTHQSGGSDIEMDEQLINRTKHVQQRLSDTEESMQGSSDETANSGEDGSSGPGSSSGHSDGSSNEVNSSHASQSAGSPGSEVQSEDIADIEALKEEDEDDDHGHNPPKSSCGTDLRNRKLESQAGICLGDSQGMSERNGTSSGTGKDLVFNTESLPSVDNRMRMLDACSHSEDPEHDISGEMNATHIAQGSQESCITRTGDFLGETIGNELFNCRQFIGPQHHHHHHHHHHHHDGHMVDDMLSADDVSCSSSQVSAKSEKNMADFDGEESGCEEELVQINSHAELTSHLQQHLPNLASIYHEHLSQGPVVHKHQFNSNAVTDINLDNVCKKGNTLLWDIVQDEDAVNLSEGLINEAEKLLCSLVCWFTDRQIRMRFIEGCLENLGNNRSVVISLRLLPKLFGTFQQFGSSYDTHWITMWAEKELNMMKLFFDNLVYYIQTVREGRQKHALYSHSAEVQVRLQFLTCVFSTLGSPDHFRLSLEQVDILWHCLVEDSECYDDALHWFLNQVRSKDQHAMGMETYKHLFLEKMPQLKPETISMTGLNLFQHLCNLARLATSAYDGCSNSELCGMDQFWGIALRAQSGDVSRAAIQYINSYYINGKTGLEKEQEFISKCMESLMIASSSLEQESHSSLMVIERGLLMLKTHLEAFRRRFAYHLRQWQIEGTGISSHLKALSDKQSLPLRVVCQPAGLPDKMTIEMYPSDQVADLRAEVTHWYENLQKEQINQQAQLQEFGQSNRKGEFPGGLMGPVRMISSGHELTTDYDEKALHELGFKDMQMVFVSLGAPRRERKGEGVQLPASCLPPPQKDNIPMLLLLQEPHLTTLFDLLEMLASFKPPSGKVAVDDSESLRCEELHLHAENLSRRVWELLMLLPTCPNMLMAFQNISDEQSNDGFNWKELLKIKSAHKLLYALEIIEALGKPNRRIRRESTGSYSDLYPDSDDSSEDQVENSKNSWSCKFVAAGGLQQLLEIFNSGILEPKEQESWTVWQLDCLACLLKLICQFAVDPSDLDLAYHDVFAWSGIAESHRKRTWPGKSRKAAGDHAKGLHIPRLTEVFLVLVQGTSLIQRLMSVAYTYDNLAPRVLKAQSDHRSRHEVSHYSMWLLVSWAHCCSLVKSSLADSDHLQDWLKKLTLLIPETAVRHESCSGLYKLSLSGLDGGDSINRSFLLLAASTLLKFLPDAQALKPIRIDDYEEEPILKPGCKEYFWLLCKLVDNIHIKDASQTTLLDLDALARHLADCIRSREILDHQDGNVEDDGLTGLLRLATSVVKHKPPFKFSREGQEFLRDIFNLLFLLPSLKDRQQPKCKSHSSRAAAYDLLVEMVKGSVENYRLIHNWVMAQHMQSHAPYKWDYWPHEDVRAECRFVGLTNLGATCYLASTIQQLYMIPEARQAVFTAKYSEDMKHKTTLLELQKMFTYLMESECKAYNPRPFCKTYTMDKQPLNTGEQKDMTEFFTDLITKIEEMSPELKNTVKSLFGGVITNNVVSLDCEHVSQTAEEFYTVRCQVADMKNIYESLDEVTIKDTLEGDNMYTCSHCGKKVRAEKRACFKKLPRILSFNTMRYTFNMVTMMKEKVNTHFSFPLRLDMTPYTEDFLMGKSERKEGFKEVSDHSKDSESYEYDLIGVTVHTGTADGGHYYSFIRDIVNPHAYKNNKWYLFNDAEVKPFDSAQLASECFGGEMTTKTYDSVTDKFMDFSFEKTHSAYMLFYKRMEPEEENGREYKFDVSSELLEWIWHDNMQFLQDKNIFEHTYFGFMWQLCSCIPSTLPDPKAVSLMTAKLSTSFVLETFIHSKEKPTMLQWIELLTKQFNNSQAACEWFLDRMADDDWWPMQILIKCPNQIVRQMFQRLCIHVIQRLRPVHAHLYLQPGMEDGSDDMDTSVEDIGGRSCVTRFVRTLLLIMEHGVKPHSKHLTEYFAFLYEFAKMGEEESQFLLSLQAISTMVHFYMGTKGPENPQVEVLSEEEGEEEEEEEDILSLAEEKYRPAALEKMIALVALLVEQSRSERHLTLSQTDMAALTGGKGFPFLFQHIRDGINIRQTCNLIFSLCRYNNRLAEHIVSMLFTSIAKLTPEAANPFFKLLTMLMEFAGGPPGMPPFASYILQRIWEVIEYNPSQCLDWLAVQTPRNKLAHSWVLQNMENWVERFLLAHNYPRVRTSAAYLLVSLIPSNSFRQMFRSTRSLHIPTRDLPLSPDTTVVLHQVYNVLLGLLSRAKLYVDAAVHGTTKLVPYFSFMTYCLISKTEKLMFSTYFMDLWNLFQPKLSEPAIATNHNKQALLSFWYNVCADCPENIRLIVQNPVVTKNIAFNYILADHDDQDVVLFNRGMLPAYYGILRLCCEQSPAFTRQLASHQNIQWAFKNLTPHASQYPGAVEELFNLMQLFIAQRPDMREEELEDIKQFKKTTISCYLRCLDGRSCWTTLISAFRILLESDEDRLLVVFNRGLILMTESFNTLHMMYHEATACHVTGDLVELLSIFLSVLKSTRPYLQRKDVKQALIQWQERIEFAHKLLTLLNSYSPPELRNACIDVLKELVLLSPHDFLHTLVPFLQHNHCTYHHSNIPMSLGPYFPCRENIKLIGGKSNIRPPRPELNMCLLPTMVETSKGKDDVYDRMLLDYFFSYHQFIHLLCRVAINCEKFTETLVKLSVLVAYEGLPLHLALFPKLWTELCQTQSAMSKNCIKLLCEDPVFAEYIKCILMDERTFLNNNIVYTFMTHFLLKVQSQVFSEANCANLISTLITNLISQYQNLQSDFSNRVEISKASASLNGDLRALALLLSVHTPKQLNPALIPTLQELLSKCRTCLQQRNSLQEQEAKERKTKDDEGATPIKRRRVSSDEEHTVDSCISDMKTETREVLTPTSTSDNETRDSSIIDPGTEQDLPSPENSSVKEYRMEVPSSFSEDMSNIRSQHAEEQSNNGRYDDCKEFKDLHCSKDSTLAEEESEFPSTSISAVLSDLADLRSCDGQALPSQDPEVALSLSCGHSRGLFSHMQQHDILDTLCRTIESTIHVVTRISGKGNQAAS

O=C(CCl)NCc1ccc2c(c1)OCO2
inactive: USP34 0.112 | USP36 0.129 | USP38 -0.0864 | USP39 0.0456 | USP4 0.0604

From the supplement of paper PMC11732987, “Enantioselective OTUD7B fragment discovery through chemoproteomics screening and high-throughput optimisation” (Communications Chemistry, 2025)
